Reference: PubChem BioAssay (NCATS)
Records with an inconclusive call do not appear. Where a call stands in place of a potency, no number is given. Activity calls are given as the source filed them. Calls follow the shape of the dose curve; as a rule, active = well fitted inhibition curve with a large enough effect; inconclusive = small, poorly fitted or top-dose-only effect; inactive = flat fitted curve, though single readings scatter.
Potency is read from the fitted curve at half-maximal effect.

The compounds below were run against Phospholipid hydroperoxide glutathione peroxidase GPX4 (Homo sapiens) (UniProt P36969) (assay: Primary qHTS Assay for Inhibitors of Recombinant Selenoprotein Glutathione Peroxidase 4 (GPX4) (AID 1845192; also: nearly all actives have a fitted effect of over 65% in size)). Conditions: recombinant GPX4, GR-coupled NADPH fluorescence, 15 min; series mostly up to 50 µM.
Phospholipid hydroperoxide glutathione peroxidase GPX4 (Homo sapiens), sequence (P36969 whole entry, looked up): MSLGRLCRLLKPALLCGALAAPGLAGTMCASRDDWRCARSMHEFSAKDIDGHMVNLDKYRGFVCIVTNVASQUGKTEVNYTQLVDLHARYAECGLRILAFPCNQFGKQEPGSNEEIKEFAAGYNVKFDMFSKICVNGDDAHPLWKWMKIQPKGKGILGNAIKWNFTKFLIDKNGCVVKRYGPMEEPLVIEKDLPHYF
Text: Assay Provider: Elias S.J. Arner MD PhD.
Department of Medical Biochemistry and Biophysics
Karolinska Institutet, Solna, Stockholm, Sweden
Selenoprotein glutathione peroxidases (GPX), like the ubiquitously expressed GPX1 and the ferroptosis modulator GPX4, enact their antioxidant activities by reducing hydroperoxides using glutathione. […] GPX1 and GPX4 inhibitors have thus shown promise as anti-cancer agents. Existing inhibitors are often promiscuous, or modulate GPX activity only indirectly, so novel direct inhibitors identified through screening against GPX1 and GPX4 could be valuable. Here, we developed optimized glutathione reductase (GR)-coupled GPX assays for the biochemical high-throughput screen (HTS) of almost 12,000 compounds with known mechanisms of action. Initial hits were triaged using a GR counter-screen, assessed for isoform specificity using a separate GPX2 assay, and were assessed for general selenocysteine-targeting activity using a thioredoxin reductase (TXNRD1) assay. With this suite of assays, we identified novel GPX1/GPX2- and GPX4-specific inhibitors and can here present a validated pipeline for future discovery research for selenoprotein-targeting agents.
SEQUENCE No. (e.g., 1, 2, 3, etc.); […] (e.g., Cells, Incubation, Reagent, etc.); VALUE; DESCRIPTION.
1; Reagent 1; 3 uL; 333.33 nM GPx4 enzyme or no enzyme control in 1536-well, black, solid Greiner assay plate.
2; Compound; 25 nL; Kalypsis pin tool (Wako USA) equipped with a 1536-well pin head.
3; Incubation; 30 min; room temperature.
4; Reagent 2; 1 uL; 500 nM GR, 5 mM GSH, 2.5 mM NADPH solution
5; Reagent 3; 1 uL; 2.5 mM CHP in 50% EtOH.
6; Detection; Fluorescence; ViewLux microplate reader, excitation 340 nm and emission 450 nm.
7; Incubation; 15 min; room temperature.
8; Detection; Fluorescence; ViewLux microplate reader, excitation 340 nm and emission 450 nm.
NOTES (numbers refer to Sequence numbers above)
1. 3 µL of 333.33 nM GPX4 and 0.016% BSA in assay buffer (50 mM Tris-HCl, 2 mM EDTA (pH 7.5), 150 mM NaCl) was added to columns 3-48 of 1536-well plates using a BioRAPTR Flying Reagent Dispenser (Let's Go Robotics (LGR), Carlsbad, CA). A no-enzyme control (0.01% BSA in TES assay buffer) was added to columns 1-2.
2. 25 nL, library and DMSO controls were added to each well with a pin tool (Kalypsys).
3. The assay plates were incubated for 30 minutes at room temperature.
4. 1 µL of master mix (500 nM glutathione reductase (GR), 5 mM reduced glutathione (GSH), 2.5 mM NADPH in assay buffer) was added.
5. 1 µL of cumene hydroperoxide (CHP) ([2.5 mM] in 50% EtOH) was then added within 5 minutes to initiate the reaction. Final concentrations were: 200 nM GPX4, 1 mM GSH, 0.5 mM CHP, 0.5 mM NADPH, 100 nM GR, 0.01% BSA.
6. Initial fluorescence readout (t=0) at 340/450 nm was measured using a ViewLux multimodal detector (PerkinElmer, Waltham, MA).
8. Endpoint fluorescence readout (t=15) at 340/450 nm was measured 15 min after room temperature incubation.
`COc1ccc(CCN2CCN(CCCc3ccccc3)CC2)cc1OC` was tested, and the Potency was “inactive”.
In the case of `O=C(Nc1ccc(F)c(C(F)(F)F)c1)Nc1nnc(-c2ccncc2)s1`, the Potency is reported as “inactive”.
With `NC[C@H](O)c1ccc(O)c(O)c1` the Potency was “inactive”.
In the case of `O=C(Nc1cccnc1)N1CCC(Cc2cccc(Oc3ccc(C(F)(F)F)cn3)c2)CC1`, the Potency is reported as “inactive”.
For `CCc1cc(Nc2nccc(-c3c(-c4ccc(OC)c(C(=O)Nc5c(F)cccc5F)c4)nc4ccccn34)n2)c(OC)cc1N1CCC(N2CCN(S(C)(=O)=O)CC2)CC1`, the Potency was “inactive”.
For `CS(=O)(=O)Oc1ccc2c(NC(N)=O)c(C(=O)c3ccc(Cl)cc3Cl)oc2c1`, the Potency was “inactive”.
With `Cc1n[nH]c(C)c1Cc1sc2c(c1C(=O)N1C[C@H](O)CO1)c(=O)n(C)c(=O)n2CC(C)C` the Potency was “inactive”.
`Cc1[nH]c(=O)c(C#N)cc1-c1ccncc1` was tested, and the Potency was “inactive”.
`CC(C[N+](C)(C)C)OC(N)=O` (stereo not given) was tested, and the Potency was “inactive”.
In the case of `CCOC(=O)N1CCC(=C2c3ccc(Cl)cc3CCc3cccnc32)CC1`, the Potency is reported as “inactive”.
In the case of `Cc1cc(SCc2sc(-c3ccc(C(F)(F)F)cc3)nc2C)ccc1OCC(=O)O`, the Potency is reported as “inactive”.
In the case of `Nc1ncnc2nc(-c3ccc(N4CCOCC4)nc3)cc(-c3cccc(Br)c3)c12`, the Potency is reported as “inactive”.
`C/C(=C\C(=O)Nc1ccccc1C(=O)O)c1ccc2ccccc2c1` was tested, and the Potency was 18 µM (active).
With `NNCCc1ccccc1` the Potency was “inactive”.
With `C[C@]12CCC(=O)C=C1CC[C@@H]1[C@@H]2[C@@H](O)C[C@@]2(C)[C@H]1CC[C@]2(O)C(=O)CO` the Potency was “inactive”.
`CCOc1cc(N2CCC(O)CC2)ccc1Nc1ncc2c(n1)N(C)c1ccccc1C(=O)N2C` was tested, and the Potency was “inactive”.
For `CCN(CC)CCCC(C)Nc1ccnc2cc(Cl)ccc12` (stereo not given), the Potency was “inactive”.
For `O=C(O)[C@@H](c1ccc(OCc2ccc3ccccc3n2)cc1)C1CCCC1`, the Potency was “inactive”.
In the case of `COc1nc(-c2ccc3c(c2)OCO3)n(-c2ccc(NC(=O)CSc3ccccc3)cc2)n1`, the Potency is reported as “inactive”.
For `CCOc1cc(C(=O)Nc2ccc(Cl)c(-c3nc4ccccc4[nH]3)c2)cc(OCC)c1OCC`, the Potency was “inactive”.
With `COc1ccc(COc2cc3oc(=O)c4cc(C(C)O)ccc4c3cc2OC)cc1` (stereo not given) the Potency was “inactive”.
`c1ccc([C@H]2CN3CCSC3=N2)cc1` was tested, and the Potency was “inactive”.
`Nc1nc2ccc(OC(F)(F)F)cc2s1` was tested, and the Potency was “inactive”.
For `Cn1c(=O)c(F)c(Nc2ccc(I)cc2F)c2c(=O)n(C[C@@H](O)CO)cnc21`, the Potency was “inactive”.
With `CCCn1c(=O)c2[nH]c(C34CC5CC3C[C@@H](C5)C4)nc2n(CCC)c1=O` the Potency was “inactive”.
With `N[C@@H]1CONC1=O` the Potency was “inactive”.
For `CC[C@H](Nc1ncnc2nc[nH]c12)c1nc2cccc(F)c2c(=O)n1-c1ccccc1`, the Potency was “inactive”.
In the case of `CCCCCCCc1ccc(CCc2cccc(O)c2C(=O)O)cc1`, the Potency is reported as 20.2 µM (active).
For `CNC(=O)c1ccc(N2C(=S)N(c3ccc(C#N)c(C(F)(F)F)c3)C(=O)C2(C)C)cc1F`, the Potency was “inactive”.
In the case of `CNC[C@H](O)c1cccc(O)c1`, the Potency is reported as “inactive”.
For `O=C(O)CCc1ccc(NCc2cccc(Oc3ccccc3)c2)cc1`, the Potency was “inactive”.
With `CCCc1nc2c(C)cc(-c3nc4ccccc4n3C)cc2n1Cc1ccc(-c2ccccc2C(=O)O)cc1` the Potency was “inactive”.
In the case of `CS(=O)(=O)c1cccc(CNc2nc(Nc3ccc4c(c3)CCC(=O)N4)ncc2C(F)(F)F)c1`, the Potency is reported as “inactive”.
With `CCCc1nn(C)c2c(=O)[nH]c(-c3cc(S(=O)(=O)N4CCN(C)CC4)ccc3OCC)nc12` the Potency was “inactive”.
`CCn1c(-c2nonc2N)nc2c(C#CC(C)(C)O)ncc(OC[C@H]3CCCNC3)c21` was tested, and the Potency was “inactive”.
With `O=C1[C@H](Cc2ccc(O)cc2)N2C(=O)CCN(C(=O)NCc3ccccc3)[C@H]2CN1Cc1cccc2ccccc12` the Potency was “inactive”.
With `COc1ccc(CC2=NN3C([C@@H](CCc4ccccc4)[C@@H](C)O)=NC(C)C3C(=O)N2)cc1OC` (stereo not given in full) the Potency was “inactive”.
For `COc1ccccc1[C@H](c1cccc2ccccc12)[C@@](C)(C#N)C(=O)N1CCC(c2cccc(C(F)(F)F)c2)CC1`, the Potency was “inactive”.
In the case of `Clc1cccc(Cl)c1NC1=NCCN1`, the Potency is reported as “inactive”.
`CCCCNc1cc(C(=O)O)cc(S(N)(=O)=O)c1Oc1ccccc1` was tested, and the Potency was “inactive”.
